Results: PubChem BioAssay (NCI)
Compounds without any hit were thinned out: in the full panel of roughly 79,000, 15% have a hit. Active and inactive are the calls of the source. Rule as the data show it: active = growth inhibition above about 70%; inactive = the rest.

Assays:
[1] = NCI Yeast Anticancer Drug Screen. Data for the rad50 strain (AID 155);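 also: 0% = growth of vehicle-only cultures of the same strain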; settings: S. cerevisiae rad50 strain growth inhibition, hits give high values
Procedure, shortened: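 Cells are treated with compound, grown, and their growth is then scored against vehicle-only cultures of the same repair-deficient yeast strain.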

[2] = NCI Yeast Anticancer Drug Screen. Data for the mec2-1 strain (AID 157); settings: S. cerevisiae mec2-1 strain, hits give high values
Procedure, shortened: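 Using mec2-1 yeast: add compound, measure growth, express inhibition versus vehicle-treated cultures.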

[3] = NCI Yeast Anticancer Drug Screen. Data for the sgs1 mgt1 strain (AID 161);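 also: 0% = growth of cultures given vehicle only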; settings: S. cerevisiae sgs1 mgt1 strain, hits give high values
Procedure, shortened: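 Growth of a repair-deficient yeast mutant was monitored after compound treatment and expressed as inhibition relative to vehicle-treated cultures.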

[4] = NCI Yeast Anticancer Drug Screen. Data for the cln2 rad14 strain (AID 165);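 also: 0% = growth equal to vehicle treated cultures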; settings: S. cerevisiae cln2 rad14 strain, hits give high values
Procedure, shortened: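 Yeast strain cln2 rad14, bearing defects in cell cycle control and DNA repair, serves as the test system; values reflect growth inhibition compared with vehicle.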

[5] = NCI Yeast Anticancer Drug Screen. Data for the bub3 strain (AID 167); settings: S. cerevisiae bub3 mutant strain, hits give high values
Procedure, shortened: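 Part of a panel of yeast mutants defective in DNA damage repair or cell cycle regulation. Each strain is grown with compound, and inhibition is calculated relative to solvent-treated cultures.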

[6] = NCI Yeast Anticancer Drug Screen. Data for the mlh1 rad18 strain (AID 175); settings: S. cerevisiae mlh1 rad18 strain growth inhibition, hits give high values
Procedure, shortened: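 Steps: expose repair-defective yeast to compound; measure growth; express inhibition against vehicle-treated controls.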

[7] = at 5.0 µM (retest, dose inferred, filed as 0.5)
[8] = at 50.0 µM (retest, dose inferred, filed as 5.0)

Measured: growth inhibition

CC1=NC(=Cc2ccc(Cl)cc2)C(=O)N1n1c(-c2ccccc2)nc2ccccc2c1=O
active: [2]; [8] 83% | [2]; at 50.0 µM 70.2% | [3]; [8] 71% | [3]; at 50.0 µM 86% | [4]; [8] 83% | [4]; at 50.0 µM 80% | [5]; [8] 87% | [5]; at 50.0 µM 82% | [6]; at 50.0 µM 81.5%
inactive: [1]; [7] -8% | [1]; [8] 59% | [1]; at 50.0 µM 67.3% | [2]; [7] -10% | [3]; [7] -7% | [4]; [7] -24% | [5]; [7] -6% | [6]; [7] 5% | [6]; [8] 59%

Cc1ccc(N2C(=O)C(C)SC23C(=O)Nc2ccc(Cl)cc23)cc1 (stereo not given)
inactive: [1]; [7] -8% | [2]; [7] 9% | [3]; [7] -3% | [3]; at 50.0 µM 37.4% | [4]; [7] 0% | [5]; [7] -8% | [6]; [7] 1%
active: [1]; [8] 99% | [1]; at 50.0 µM 98.5% | [2]; [8] 99% | [2]; at 50.0 µM 98.8% | [3]; [8] 98% | [4]; [8] 98% | [4]; at 50.0 µM 97.8% | [5]; [8] 98% | [5]; at 50.0 µM 98.8% | [6]; [8] 99% | [6]; at 50.0 µM 89%

CCOc1c(N=Nc2ccccc2OC)c(C)nn1C(N)=S
inactive: [1]; [7] 6% | [1]; [8] 24% | [1]; at 50.0 µM 8.85% | [2]; [7] -10% | [2]; [8] 21% | [2]; at 50.0 µM 3.9% | [3]; [7] -5% | [3]; [8] 41% | [3]; at 50.0 µM 9.1% | [4]; [7] -2% | [4]; [8] 3% | [4]; at 50.0 µM -20.6% | [5]; [7] 1% | [5]; [8] 14% | [5]; at 50.0 µM 22.9% | [6]; [7] -4% | [6]; [8] 21% | [6]; at 50.0 µM 29.9%

COc1ccc(-c2c(C#N)c(-c3ccc(C)cc3)n(NS(=O)(=O)c3ccc(C)cc3)c(=O)c2C#N)cc1
active: [1]; at 50.0 µM 71.3% | [2]; [8] 70% | [3]; at 50.0 µM 84.7% | [5]; at 50.0 µM 79.4% | [6]; at 50.0 µM 83.6%
inactive: [1]; [7] -2% | [1]; [8] 55% | [2]; [7] -2% | [2]; at 50.0 µM 68.7% | [3]; [7] -3% | [3]; [8] 44% | [4]; [7] -5% | [4]; [8] 68% | [4]; at 50.0 µM 64.1% | [5]; [7] 4% | [5]; [8] 65% | [6]; [7] -2% | [6]; [8] 62%

CC/C(=N\NS(=O)(=O)c1ccc(C)cc1)c1cccc(OC)c1
inactive: [1]; [7] 34% | [1]; [8] 47% | [1]; at 50.0 µM 69.6% | [2]; [7] 12% | [2]; [8] 37% | [2]; at 50.0 µM 40.6% | [3]; [7] 50% | [4]; [7] 37% | [4]; at 50.0 µM 51.2% | [5]; [7] 43% | [5]; at 50.0 µM 36.6% | [6]; [7] 36%
active: [3]; [8] 90% | [3]; at 50.0 µM 88.8% | [4]; [8] 78% | [5]; [8] 86% | [6]; [8] 87% | [6]; at 50.0 µM 92.2%

COc1cc(/C=C2/SC(=S)NC2=O)cc(OC)c1O
active: [3]; at 50.0 µM 71.4%
inactive: [1]; [7] -18% | [1]; [8] 29% | [1]; at 50.0 µM 46.4% | [2]; [7] 3% | [2]; [8] 49% | [2]; at 50.0 µM 30.9% | [3]; [7] 1% | [3]; [8] 42% | [4]; [7] -25% | [4]; [8] 20% | [4]; at 50.0 µM -1.6% | [5]; [7] -24% | [5]; [8] 22% | [5]; at 50.0 µM 42.6% | [6]; [7] -1% | [6]; [8] 19% | [6]; at 50.0 µM 41.2%

O=C(O)CC(CCCc1ccccc1)C(=O)O (stereo not given)
inactive: [1]; [7] -1% | [1]; [8] -3% | [1]; at 50.0 µM -7.45% | [2]; [7] -41% | [2]; [8] -3% | [2]; at 50.0 µM 15.4% | [3]; [7] -1% | [3]; [8] -4% | [3]; at 50.0 µM -10.8% | [4]; [7] -2% | [4]; [8] -1% | [4]; at 50.0 µM 40.9% | [5]; [7] -5% | [5]; [8] -7% | [5]; at 50.0 µM -1.1% | [6]; [7] 0% | [6]; [8] -4% | [6]; at 50.0 µM 2.55%

CC(C)CNc1cc(Cl)nc(N)n1
inactive: [1]; [7] -1% | [1]; [8] 0% | [2]; [7] 4% | [2]; [8] 1% | [3]; [7] 2% | [3]; [8] -3% | [4]; [7] -2% | [4]; [8] -6% | [5]; [7] 1% | [5]; [8] -2% | [5]; at 50.0 µM 59% | [6]; [7] -4% | [6]; [8] -5%
active: [1]; at 50.0 µM 88% | [2]; at 50.0 µM 92.3% | [3]; at 50.0 µM 89.9% | [4]; at 50.0 µM 91.3% | [6]; at 50.0 µM 95.5%

CCc1nc(N)nc(N)c1-c1ccc(NCCN)c([N+](=O)[O-])c1
inactive: [1]; [7] -20% | [1]; [8] -26% | [2]; [7] -3% | [2]; [8] 5% | [3]; [7] -28% | [3]; [8] -22% | [4]; [7] -7% | [4]; [8] -34% | [5]; [7] 2% | [5]; [8] -28% | [6]; [7] -31% | [6]; [8] -40%
active: [1]; at 50.0 µM 98.7% | [2]; at 50.0 µM 98.7% | [3]; at 50.0 µM 98.8% | [4]; at 50.0 µM 98.5% | [5]; at 50.0 µM 98% | [6]; at 50.0 µM 98.9%

CCCCC(=O)N/N=C/c1ccc([N+](=O)[O-])s1
active: [1]; [8] 93% | [1]; at 50.0 µM 97% | [2]; [8] 94% | [2]; at 50.0 µM 96% | [3]; [8] 95% | [3]; at 50.0 µM 94.5% | [4]; at 50.0 µM 90.8% | [5]; [8] 94% | [5]; at 50.0 µM 95.7% | [6]; [8] 97% | [6]; at 50.0 µM 97%
inactive: [1]; [7] 9% | [2]; [7] 7% | [3]; [7] 8% | [4]; [7] 1% | [4]; [8] 38% | [5]; [7] -2% | [6]; [7] 7%
